High-throughput results deposited in PubChem by several laboratories.
Hits are enriched below; roughly 2.1% of the tested compounds scored in any of these assays.
Myeloid diff 2: myeloid differentiation induction; ER-HoxA9 myeloid progenitors, lysozyme-GFP differentiation, flow cytometry; calls only at 10 µM; 360,000 tested, 1% active;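 active = normalized GFP-positive differentiation at or above the plate's own cutoff, the solvent-only control mean plus 3 SD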;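 also: cells exposed to compound for four days before flow analysis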
TPT1 inh: C. albicans TPT1 enzyme inhibition; recombinant caTPT1, FP RNA substrate dephosphorylation; 300,000 tested, 0.81% active; inhibition, % at 5 µM;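 active = inhibition above the mean of all tested compounds plus 3 SD, set per screening campaign, cut at about 24% in these data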
HNF4A DNA FP: change in binding of human HNF4 alpha to DNA | activity change, % at 10 µM | HNF4a-FITC DNA binding, fluorescence polarization, 1 h | 360,000 tested, 0.3% active; in the data active = activity change above about 30%, passing the limit was not always enough
Target sequence (P41235 whole entry, looked up): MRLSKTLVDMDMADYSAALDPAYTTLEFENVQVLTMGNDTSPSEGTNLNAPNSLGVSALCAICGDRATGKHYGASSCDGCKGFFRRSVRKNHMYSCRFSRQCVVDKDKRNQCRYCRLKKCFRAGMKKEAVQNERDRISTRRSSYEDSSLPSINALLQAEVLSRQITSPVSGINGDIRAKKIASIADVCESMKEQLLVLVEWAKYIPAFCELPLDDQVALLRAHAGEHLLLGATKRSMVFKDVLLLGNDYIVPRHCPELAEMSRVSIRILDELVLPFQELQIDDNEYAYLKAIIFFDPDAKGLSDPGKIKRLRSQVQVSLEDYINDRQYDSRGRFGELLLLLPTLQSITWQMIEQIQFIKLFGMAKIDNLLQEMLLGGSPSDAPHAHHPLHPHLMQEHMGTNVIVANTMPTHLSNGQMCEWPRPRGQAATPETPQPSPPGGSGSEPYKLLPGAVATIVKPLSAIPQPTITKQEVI
Rpn11 inh: Rpn11 (human) deubiquitinase inhibition; 360,000 tested, 0.59% active; O00487; human 26S proteasome, Ub4-pepOG fluorescence polarization; 20S core pre-blocked with epoxomicin; inhibition, % at 20 µM;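 active = inhibition at 20 µM, scaled to each plate's controls, above about 33%, limit read from the data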
Myeloid diff: promotes myeloid progenitor differentiation | shares compounds with Myeloid diff 2 | ER-HoxA9 myeloid progenitors, GFP/Mac1 double-positive flow | calls only | 2,300 tested, 2% active;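 active = share of green or green-and-red cells above 9 and 9% in run 1 or 4 and 3% in run 2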
GFP autofluor: compound fluorescence in myeloid differentiation counter-screen | 2,300 tested, 7.4% active | fluorescence response, % (concentration not given with the values) | shares compounds with Myeloid diff 2 | AID 651707 | ER-HoxA9 myeloid progenitors, no estrogen, GFP autofluorescence flow cytometry; vehicle wells 0%, positive control 100%;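 active = over 5% cells positive for green fluorescent reporter, or over 2% positive for both it and APC stain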
Calls only; - = inactive; ? = inconclusive; . = no result given; + = active, no number.

SMILES | Myeloid diff 2 | TPT1 inh | HNF4A DNA FP | Rpn11 inh | Myeloid diff | GFP autofluor
CCCC/C=C/C(NC(=O)c1ccc(C(=O)OC)cc1)c1ccccc1 (stereo not given) | - | - | - | - | . | .
O=[N+]([O-])c1ccc(Cl)c(CN2CCN(c3ncc(Cc4ccccc4)cn3)CC2)c1 | - | . | - | . | . | .
CCOc1ccc(NC(=O)CCC(=O)NNS(=O)(=O)c2ccccc2[N+](=O)[O-])cc1 | - | - | - | - | . | .
CC(C)c1ccc(NC(=O)C2Cc3c(-c4ccco4)ccnc3O2)cc1 (stereo not given) | - | . | - | - | . | .
Cc1[nH]nc2c1C1(C(=O)N(Cc3ccc(Cl)cc3)c3ccccc31)C(C#N)=C(N)O2 (stereo not given) | - | - | - | - | - | -
NC(COCc1ccccc1)c1csc(NC(=O)Nc2cccc(C(F)(F)F)c2)n1 (stereo not given) | - | . | - | - | . | .
COc1ccc(NC(=O)c2ccc3nccnc3c2)cc1 | - | - | - | - | - | -
Cc1cc(C(=O)O)ccc1-n1c(C)cc(/C=C(/C#N)C(=O)Nc2ccccc2)c1C | - | - | - | - | . | .
CCn1c(CNC(=O)COc2ccc(C(C)C)cc2)nnc1SCC(=O)Nc1ccc(F)cc1 | - | - | - | - | - | -
CCCCC(O)(CCCC)C(=O)N/N=C(\C)c1ccc(Cl)cc1 | - | - | - | - | - | -
Clc1cccc(OCc2nc(-c3ccncc3)n[nH]2)c1 | - | - | - | - | - | -
COc1ccc(C(=O)N[C@H](C(=O)Nc2cccc(S(=O)(=O)N3CCOCC3)c2)C(C)C)cc1 | + | . | - | - | - | -
NC(=O)c1cnn(C2CCS(=O)(=O)C2)c1 (stereo not given) | - | - | - | - | . | .
COc1ccc(C(=O)Nc2cccc(N(C)S(C)(=O)=O)c2)cc1OC | - | - | - | - | - | -
CC(=O)c1ccc(S(=O)(=O)N2CCN(C(=O)c3ccc(-n4nc(C)c(Cl)c4C)cc3)CC2)cc1 | - | . | - | - | - | -
CCN(CC)C(=O)C1=C(C)N(CCC2=CCCCC2)C(=O)C(CC(=O)NCc2cccs2)C1 (stereo not given) | - | . | - | - | . | .
Cc1cccc(C)c1-n1c(C)nn(-c2ncc(C(F)(F)F)cc2Cl)c1=O | - | - | - | - | - | -
Cc1cc(C)cc(N2C(N)=NC(N)=NC2c2cccc(Cl)c2)c1 (stereo not given) | - | - | - | - | . | .
C[C@H](N)C(=O)N1CCC(C(=O)N[C@@H](Cc2ccccc2)C(=O)Nc2ccc(F)cc2)CC1 | - | - | - | - | - | -
CCCCCCCCN1C(=O)[C@H](CC(=O)NCCc2ccccc2OC)C[C@@]2(C(=O)OCC)CCC=C12 | - | . | - | . | . | .
Cc1ccccc1CN1CCN(CC(=O)NCc2ccccc2)CC1 | - | - | - | - | . | .
CCOCCCNC(=O)Cc1c(C(=O)O)[nH]c2ccc(Cl)cc12 | - | - | - | - | - | -
CC12CS(=O)(=O)CC1SC(=S)N2c1ccccn1 (stereo not given) | + | - | - | - | - | -
Cc1cccnc1NC(=O)C(C)N1C(=O)c2ccccc2C1=O (stereo not given) | - | - | - | - | . | .
CCOc1ccc(OCCN2C(=O)c3ccccc3C2=O)cc1 | - | - | - | - | . | .
SMILES | Myeloid diff 2 | TPT1 inh | HNF4A DNA FP | Rpn11 inh | Myeloid diff | GFP autofluor
COc1cc(CNc2ccc3[nH]c(=O)[nH]c3c2)ccc1OCc1ccccc1Cl | - | - | - | - | - | -
CC(C)(C)c1ccc(S(=O)(=O)NCCc2ccncc2)cc1 | - | - | - | - | . | .
Cc1cccc(CCNc2nc3ccccc3n3nnnc23)c1 | + | - | - | - | - | -
Cc1cccc(C(=O)O/N=C(\N)CS(=O)(=O)c2ccccc2)c1 | - | - | - | - | . | .
NC(C(=O)O)C1ON=C(Cl)C1O (stereo not given) | - | . | - | - | . | .
COc1ccccc1NS(=O)(=O)c1cc(NC(=O)c2cccs2)ccc1N1CCCCC1 | + | - | - | - | - | -
CN(C)S(=O)(=O)NCC1CCCN(Cc2cc3ccccc3s2)C1 (stereo not given) | - | - | - | - | - | -
COc1ccccc1NC(=O)c1c(NC(=O)c2ccco2)sc2c1CCC2 | + | - | - | - | - | -
COC(=O)C1=CN(Cc2ccc(OC)c(OC)c2)C=C(C(=O)OC)C1c1cccc(F)c1 | + | - | - | - | - | -
O=C(ON=C1CCN(S(=O)(=O)c2ccccc2)CC1)c1ccc(F)cc1 | - | - | - | - | . | .
CCOc1ccccc1NC(=O)NC1(C(=O)NCc2cccnc2)CCCCC1 | - | - | - | - | - | -
Oc1ccc2ccccc2c1C=Nc1ccccc1Br | - | - | - | - | - | -
O=C(CN1C(=O)S/C(=C\c2ccccc2)C1=O)NNC(=O)c1ccccc1O | - | - | - | - | . | .
COC(=O)C(C)(C)c1cccnc1C#N | - | . | - | - | - | -
CC(=O)c1ccccc1OC(=O)c1ccco1 | + | - | - | - | - | -
COc1ccc(-c2csc(C(O)c3ccc(F)c(F)c3)n2)cc1 (stereo not given) | - | . | - | - | . | .
O=C(NC1CCCCC1)C(Cc1ccccc1)NS(=O)(=O)c1cccs1 (stereo not given) | - | - | - | - | - | -
O=C(CN1C(=O)S/C(=C\c2ccc(O)cc2)C1=O)c1ccccc1 | - | - | - | - | - | -
COc1cc2ccccc2nn1 | - | - | - | - | . | .
CCN1C(=O)[C@H]2[C@H]3CN=C(SCc4ccc(C#N)cc4)N3[C@@](Cc3ccccc3)(C(=O)OC)[C@H]2C1=O | - | . | - | - | . | .
O=C(N/N=C/c1cccc(O)c1)c1ccc(COc2cccc3cccnc23)cc1 | + | - | - | - | - | -
CC1=C(C(=O)OC(C)C)C(c2cccc([N+](=O)[O-])c2)n2c(cc(=O)[nH]c2=S)N1 (stereo not given) | - | - | - | - | . | .
CCCC1=[N+](CC(=O)c2ccccc2)CCn2c(C)ccc21 | + | - | - | - | - | -
Cc1ccc(C(=O)NCC(=O)N2CCC(Cc3ccccc3)CC2)cc1 | - | - | - | - | . | .
COc1ccccc1Nc1nc2c(C)cccc2cc1C#N | - | - | - | - | . | .
SMILES | Myeloid diff 2 | TPT1 inh | HNF4A DNA FP | Rpn11 inh | Myeloid diff | GFP autofluor
CCCCC(=O)OCC(=O)c1cc(C)n(-c2c(C)n(C)n(-c3ccccc3)c2=O)c1C | - | - | - | - | - | -
Cc1ccnc(N2CCC(C(=O)NCc3ccc4c(c3)OCO4)CC2)n1 | - | - | - | - | . | .
Cc1ccc(NC(=O)C(C)N2CCCc3ccccc32)cc1S(=O)(=O)N1CCOCC1 (stereo not given) | - | . | - | - | . | .
COc1ccc(Nc2ccnc3ccccc23)cc1 | - | - | - | - | . | .
CC(=O)Nc1cc(-c2ccc(CO)cc2)cn2c(-c3ccc(F)c(Cl)c3)cnc12 | + | . | - | - | - | -
COc1cc(/C=C2\S/C(=N/S(=O)(=O)c3ccc(C)cc3)NC2=O)c([N+](=O)[O-])cc1OC | ? | - | - | - | . | .
